Some test systems named below: MST4; MTOR; MUSK; MYLK2; MYLK4; MYLK; MYO3A; MYO3B; NDR2; NEK10; NEK11; NEK1; NEK2; NEK3; NEK4; NEK5.
Conditions in all cases: concentration: 1 μM, replicates: in singlicate; n = 1
In a further test the test system is T1, MST1.
T1 construct: gene STK4

For a further test, the system named is T2, MST2.
T2 construct: gene STK3

A further test concerns T3, MST3.
T3 construct: gene STK24

The next test deals with T4, NDR1.
T4 construct: gene STK38
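Note: KINOMEscan kinase panel screen.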

Take `NS(=O)(=O)CCc1cccc(Nc2nccc(-c3c(-c4cccc(NC(=O)c5c(F)cccc5F)c4)nn4ccccc34)n2)c1` [GSK336735]: the “%Inh” value in the test on MST1 is 94.9%; in the test with MST2 it was 74%; in the test on MST3, 13%; in the test with MST4, 0%; with MTOR it was 8%; in the test with MUSK, 40%. Also, the “%Inh” value in the test on MYLK2 was 0%; with MYLK4, 0%; with MYLK, 14%; in the test on MYO3A, 26%; in the test with MYO3B it was 4%; in the test with NDR1 it was 18%. The “%Inh” value in the test on NDR2 came to 0%; in the test on NEK10 it was 7%; in the test with NEK11, 0%; with NEK1 it was 0%; with NEK2 it was 22%; in the test with NEK3, 0%. In addition, the “%Inh” value turned out to be 19% in the test on NEK4 and 8% in the test on NEK5.

For the compound `COc1ccc(Nc2ncc(C#N)c(Nc3ccccc3C(N)=O)n2)cc1N1CCN(C)CC1.Cl` [GSK1558669], the “%Inh” value in the test on MST1 came to 98.3%; with MST2, 51%; in the test with MST3, 95.5%; with MST4 it was 99.4%; with MTOR it was 0%; in the test with MUSK it was 80%. The “%Inh” value in the test with MYLK2 was 98.2%; with MYLK4 it was 98.2%; in the test with MYLK it was 99.4%; with MYO3A, 76%; in the test with MYO3B it was 0%; in the test on NDR1, 98.8%. Also, the “%Inh” value in the test with NDR2 came out at 75%; in the test on NEK10, 94.1%; in the test on NEK11 it was 97.5%; in the test on NEK1 it was 91.6%; in the test with NEK2, 99.6%; in the test with NEK3 it was 93.5%. Further, the “%Inh” value in the test on NEK4 is 94.7%; with NEK5, 100%.

Regarding `COc1ccc(CNC(=O)NC2CCN(c3ccnc(Nc4ccc(OC)cc4)n3)C2)cc1` (stereo not shown) [GSK1379727], the “%Inh” value came to 0% with MST1; 0% in the test with MST2; 0% in the test with MST3; 0% with MST4; 13% with MTOR; 7% in the test with MUSK. Further, the “%Inh” value in the test with MYLK2 is recorded as 8%; with MYLK4 it was 0%; with MYLK, 22%; in the test on MYO3A it was 18%; in the test on MYO3B, 0%; with NDR1 it was 0%. The “%Inh” value in the test with NDR2 was 42%; in the test on NEK10, 15%; in the test on NEK11 it was 11%; in the test with NEK1 it was 0%; in the test on NEK2, 0%; with NEK3, 8%. For the same compound, the “%Inh” value in the test with NEK4 is 12%; in the test with NEK5 it was 13%.

On to `CN1c2ccc(NCc3ccc(F)cc3)cc2-c2c(cnn2C)S1(=O)=O`, for which the “%Inh” value in the test with MST1 is listed as 0%; in the test on MST2 it was 28%; in the test on MST3, 0%; in the test with MST4, 0%; in the test with MTOR, 20%; in the test on MUSK it was 3%. Besides, the “%Inh” value in the test with MYLK2 is 0%; with MYLK4, 0%; in the test on MYLK, 12%; in the test with MYO3A, 0%; in the test on MYO3B it was 0%; in the test with NDR1, 22%. In addition, the “%Inh” value with NDR2 is on record as 0%; in the test on NEK10, 2%; in the test on NEK11 it was 0%; in the test on NEK1, 0%; in the test on NEK2 it was 0%; in the test on NEK3, 33%. Moreover, the “%Inh” value in the test with NEK4 and with NEK5 was 0% each time.

Consider `COc1ccc(Nc2nccc(N3CCC(NC(=O)Nc4cccc(C(C)=O)c4)C3)n2)cc1` (stereo not shown) [GSK1379731], for which the “%Inh” value was 4% in the test on MST1; 0% in the test on MST2; 0% with MST3; 0% in the test with MST4; 16% in the test on MTOR; 3% in the test with MUSK. The “%Inh” value in the test with MYLK2, in the test with MYLK4, in the test on MYLK, with MYO3A, in the test on MYO3B and in the test on NDR1 was 0% in each case. The “%Inh” value in the test on NDR2 is on record as 0%; with NEK10, 13%; in the test with NEK11, 15%; in the test with NEK1, 0%; in the test with NEK2 it was 0%; in the test with NEK3, 0%. The figures for the “%Inh” value in the test on NEK4 and in the test with NEK5 were 13% and 3%, respectively.

In the case of `O=c1cc(N2CCOCC2)nc2n(Cc3cccc(Cl)c3Cl)c(C3CC3)nn12` [GSK2358994], the “%Inh” value worked out at 0% with MST1; 41% with MST2; 4% in the test on MST3; 0% with MST4; 0% with MTOR; 0% in the test with MUSK. Besides, the “%Inh” value turned out to be 0% in the test with MYLK2; 0% in the test on MYLK4; 14% with MYLK; 0% in the test on MYO3A; 0% in the test with MYO3B; 0% in the test on NDR1. In addition, the “%Inh” value in the test with NDR2 turned out to be 0%; with NEK10, 20%; in the test on NEK11 it was 0%; in the test with NEK1, 0%; in the test on NEK2 it was 7%; with NEK3 it was 5%. Further, the “%Inh” value in the test with NEK4 was determined as 11%; with NEK5, 0%.

Turning to `NS(=O)(=O)c1cccc(-c2ccc3ncc(N4CCOCC4)nc3c2)c1` [GSK1535721], the “%Inh” value with MST1 turned out to be 0%; with MST2, 0%; with MST3, 0%; in the test with MST4 it was 0%; with MTOR, 9%; in the test with MUSK, 0%. The “%Inh” value came out at 0% in the test on MYLK2; 12% in the test with MYLK4; 2% in the test on MYLK; 15% in the test on MYO3A; 0% in the test with MYO3B; 21% in the test with NDR1. The “%Inh” value with NDR2 is 0%; in the test on NEK10 it was 0%; in the test with NEK11 it was 0%; with NEK1, 0%; with NEK2, 12%; in the test with NEK3 it was 0%. The “%Inh” value with NEK4 is recorded as 0%; in the test with NEK5 it was 8%.

As to `O=C(NCCCN1CCOCC1)c1cccc(Nc2nccc(Nc3ccc(Oc4ccccc4)cc3)n2)c1` [GW663929], the “%Inh” value is 0% in the test with MST1; 34% with MST2; 14% in the test with MST3; 0% in the test on MST4; 12% with MTOR; 2% in the test with MUSK. The “%Inh” value in the test on MYLK2 was 0%; with MYLK4 it was 25%; in the test on MYLK, 0%; with MYO3A, 35%; in the test on MYO3B, 0%; in the test with NDR1, 40%. For the same compound, the “%Inh” value is 41% in the test on NDR2; 0% in the test with NEK10; 13% in the test on NEK11; 11% with NEK1; 6% with NEK2; 5% in the test on NEK3. Moreover, the results for the “%Inh” value with NEK4 and in the test with NEK5 were 0% and 24%, respectively.
